Screens: PubChem BioAssay, National Center for Advancing Translational Sciences (NCATS)
ALOX12 inh – Primary qHTS assay for inhibitors of human arachidonate 12S-lipoxygenase (ALOX12): Round 2; Polyunsaturated fatty acid lipoxygenase ALOX12 (Homo sapiens), P18054; purified 12hLO, xylenol orange hydroperoxide absorbance; Potency, µM (series often up to 108 µM), without a hit: at the top dose activity change, negative = inhibition, most hits filed as inhibitors; 1.1% of 580,000 active; AID 1671190, 2021; further: potency means the concentration at half of the fitted maximal effect; on the % scale 0 is the no-effect control and ±100 the full control effect
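Purified human 12hLO at 150 nM in 25 mM Hepes, 0.01% Triton X-100, pH 7.0, preincubated 15 min at room temperature with compound. Reaction started with 40 uM arachidonic acid, 30 min at room temperature. Hydroperoxide measured by Fe-xylenol orange, 573/405 nm absorbance ratio.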
PINK1 modulator – A Quantitative High throughput Screen to Identify Chemical Modulators of PINK1 Expression. PINK1 immunofluorescence, high-content cytometry, 24 h. Potency, µM (doses to about 76.6 µM), inactives show at the top dose activation (PINK1 increase), hits mostly activators. 0.2% of 410,000 active. AID 624263, 2012; active means well fitted activation curve with a large enough effect; inconclusive means small, poorly fitted or top-dose-only effect; cell line not stated here; further: potency means the concentration at half of the fitted maximal effect; % of control where 0% means no effect; nearly all actives have a fitted effect of over 65% in size
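Measures PINK1 amount and localization on or inside mitochondria by immunofluorescence. Stable cells get compounds at 5 concentrations for 24 hours before fixation and staining; CCCP controls included.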
CCT chaperon mod – High-Throughput Screening for Modulators of Cytosolic Chaperonin Activity; purified chaperonin ATPase assay, HTRF ADP detection, 30 min; activity change, % (concentration not given with the values), hits read low; 0.3% of 360,000 active; AID 651819, 2012; in the data active means activity change below about -30%; further: on the % scale 0 is the no-effect control and ±100 the full control effect
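We incubate TRiC, 40 or 20 nM final, with library compounds at 76 uM and 10 uM ATP for 30 min at 37 °C. ADP formed is detected with Transcreener HTRF reagents after 30 min at room temperature.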
S-ASM inh – Inhibitors of Secretory Acid Sphingomyelinase (S-ASM): qHTS. AID 504937, 2011. placental ASM, HMU-PC fluorogenic substrate, 60 min. Potency, µM (series often up to 57.5 µM), without a hit: at the top dose activity change, negative = inhibition, usual class: inhibitors. 0.006% of 340,000 active; further: potency means the concentration at half of the fitted maximal effect
Target sequence (P17405 47-631 limits assumed): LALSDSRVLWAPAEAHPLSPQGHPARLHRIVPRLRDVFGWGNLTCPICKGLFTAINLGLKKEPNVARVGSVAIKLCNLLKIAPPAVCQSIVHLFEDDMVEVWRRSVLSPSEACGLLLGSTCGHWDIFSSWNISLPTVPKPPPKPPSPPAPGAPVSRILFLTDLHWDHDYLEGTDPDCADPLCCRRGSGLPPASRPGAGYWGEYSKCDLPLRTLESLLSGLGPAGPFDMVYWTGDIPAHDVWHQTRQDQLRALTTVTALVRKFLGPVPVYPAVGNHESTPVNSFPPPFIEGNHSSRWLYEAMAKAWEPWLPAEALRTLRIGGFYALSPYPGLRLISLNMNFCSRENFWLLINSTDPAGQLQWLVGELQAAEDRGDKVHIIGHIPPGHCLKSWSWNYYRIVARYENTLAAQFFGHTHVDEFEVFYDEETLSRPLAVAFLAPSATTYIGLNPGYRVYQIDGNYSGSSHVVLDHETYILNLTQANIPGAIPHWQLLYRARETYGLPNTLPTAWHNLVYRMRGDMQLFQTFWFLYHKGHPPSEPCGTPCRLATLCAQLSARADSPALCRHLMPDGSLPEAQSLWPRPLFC
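HMU-PC0 cleavage (9 uM final) by human placental ASM, 60 min at 37 °C following 10 min compound exposure at RT; stopped at pH 10, fluorescence Ex 386/Em 447 nm.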
p53 reactivator – qHTS assay for re-activators of p53 using a Luc reporter; H1299 p53-A138V BP100-luciferase reporter, luminescence, 24 h; Potency, µM (highest dose often 92.2 µM), for the others: at the highest dose activity change, positive = activation, most hits filed as activators; 0.063% of 320,000 active; AID 504706, 2011; further: potency means the concentration at half of the fitted maximal effect; % of control where 0% means no effect; nearly all actives have a fitted effect of over 45% in size
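p53-null H1299 cells stably carrying temperature-sensitive p53-A138V and a BP100-luciferase reporter were pinned with compounds (4-point, 1:5 series) and held 24 hrs at 37 deg C. Luminescence was read 10 min after detection reagent.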
Mm-Cpn inhibitor – Inhibitors of TCP-1 ring complex (TRiC) of Methanococcus maripaludis (MmCpn): qHTS | Chaperonin Mm-Cpn (Methanococcus maripaludis) | purified Mm-Cpn ATPase, ADP Transcreener TR-FRET | Potency, µM (doses to about 76.9 µM), without a hit: top-dose activity, negative = inhibition, most hits filed as inhibitors | 0.031% of 330,000 active | AID 504842, 2011; further: potency means the concentration at half of the fitted maximal effect; on the % scale 0 is the no-effect control and ±100 the full control effect; nearly all actives have a fitted effect of over 80% in size
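Eu-cryptate anti-ADP/ADP-d2 competition gives a ratio inversely related to ADP. Enzyme at 25 nM was pre-exposed to compound for 10 min, then given 10 uM ATP for 30 min, 37°C throughout.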
* hit, by the source's call; ? = inconclusive; . = no result shown; ! = not active in a repeat; [ ] = another dose, or the depositor's remark. Compounds with a hit are over-represented: about 1.4% of the library has one in this group of screens. Unless noted, the call rests on the fitted dose curve; in most records, active means well fitted curve in the direction sought with a large enough effect; inconclusive means small, poorly fitted or top-dose-only effect, or another doubt; inactive means no such curve, though single readings can be large; an effect the other way counts as inactive or inconclusive.

SMILES	ALOX12 inh	PINK1 modulator	CCT chaperon mod	S-ASM inh	p53 reactivator	Mm-Cpn inhibitor
COc1cc(C2CC(=O)Nc3c2ncn3-c2ccccc2Br)ccc1O (configuration not stated)	63%	.	.	.	.	.
O=C(NC1CCCN(c2cc(-c3ccc(F)cc3)[nH]n2)C1)c1c[nH]c2ccccc12 (configuration not stated)	-17%	.	.	.	.	.
COc1ccc(/C=N/Nc2ccc(C(=O)O)cc2)c(OC)c1OC	0%	2%	-2	15%	8%	-7%
S=C(c1cn(CCOc2ccccc2)c2ccccc12)N1CCCC1	0%[57.4 µM]	?	-1	-2%	30%	-22%
CC1CCC(NC(=O)C2(c3ccccc3)CC2)CC1 (configuration not stated)	-25%	.	.	.	.	.
COc1ccc(C(C)=O)cc1CO/N=C/c1ccc(OCc2ccc(Cl)cc2)c(OC)c1	-24%	.	.	.	.	.
O=c1oc(-c2ccc(O)c(O)c2)cc2cccc(O)c12	4.5µM*	2%	0	70%	24%	-3%
Cc1ccsc1/C=N/N(Cc1ccccc1)c1ccccc1	-10%	.	.	.	.	.
O=c1[nH]c(=S)[nH]c2nc(-c3ccccc3)cnc12	-6%	0%	0	21%	.	.
Cc1cn([C@H]2C[C@H](O)[C@@H](CNS(=O)(=O)N3CCCC3)O2)c(=O)[nH]c1=O	7.9µM*	-1%	2	.	.	.
O=C(NC1CC1)c1cc(-c2ccc3c(c2)OCCO3)nc2ccccc12	-7%	.	.	.	.	.
COc1cccc(CNc2nc3ccc(C)cc3n3cnnc23)c1	0%	40µM*	1	2%	-1%	1%
Cc1ccc(S(=O)(=O)N(C)C)cc1NC(=O)COc1ccc2cc(Br)ccc2c1	-20%	.	.	.	.	.
COc1ccc(OCC(=O)Nn2c(-c3ccc(OC)cc3)nc3ccccc3c2=O)cc1	-23%	-1%	1	-2%	-6%	0%
CCc1ccc(NC(=O)c2ccccc2SCC(=O)NCc2ccco2)cc1	5.6µM*	.	.	.	.	.
COC(=O)c1ccc(C)c(NC(=O)c2cc(-c3cc(C)sc3C)nc3onc(C)c23)c1	0%	.	.	.	.	.
O=C(c1cc2ccccc2o1)N1CCN(Cc2nc3ccccc3s2)CC1	18µM*	0%	-2	.	.	.
Cc1cc(Cl)ccc1OCCCc1n[nH]c(=S)n1Cc1ccccc1	16µM*	.	.	.	.	.
CC(C)CC(NC(=O)c1cccc(N(C)C)c1)c1ccccc1 (configuration not stated)	19%	.	.	.	.	.
Cc1ccccc1N(CC(=O)NC1CCCC1)C(=O)CS(=O)CC(=O)Nc1ccc2c(c1)OCO2 (configuration not stated)	0%	-3%[38.3 µM]	0	4%	3%	0%
O=C(CCCCl)NC1=NN(c2ccccc2)C(=O)C1	-7%	1%	2	-3%	-7%	1%
Cc1ccc(C(=O)NC(=S)Nc2ccc(N3CCOCC3)cc2)c(C)c1	7.9µM*	3%	1	-11%	1%	0%
Cc1ccc(NS(=O)(=O)c2ccc(-c3cnc(C4CC4)o3)cc2)cc1F	3.5µM*	.	.	.	.	.
O=S(=O)(NCCNc1ncc(C(F)(F)F)cc1Cl)C(F)(F)F	-5%	40µM*	-2	-11%	2%	1%
Cc1ccc(Cl)c(N/C=C/C(=O)c2ccccc2)c1	1%	0%	-1	16%	40µM*	1%
SMILES	ALOX12 inh	PINK1 modulator	CCT chaperon mod	S-ASM inh	p53 reactivator	Mm-Cpn inhibitor
Cc1ccc(C)c(Nc2ncnc(N)c2[N+](=O)[O-])c1	-25%	1%	-41*	-1%	-8%	1%
Cc1ccc(Cl)cc1NC(=S)NCCSc1ccc(Cl)cc1	35µM*	.	.	.	.	.
Cc1ccc2nc(N3C(=O)C(O)=C(C(=O)c4ccco4)C3c3ccc(O)cc3)sc2c1 (configuration not stated)	22µM*!	.	.	.	-3%	-8%
CCOc1cc(CNc2ccc(N3CCOCC3)cc2)cc(Br)c1OCC	32µM*	14%	-1	-7%	-7%	1%
O=c1cc(CSc2nnnn2-c2ccccc2)[nH]n1-c1ccc(Cl)cc1	40µM*	.	.	.	.	.
N#Cc1ccc(/C=N/Nc2ccccc2C(F)(F)F)cc1	10µM*	.	.	.	.	.
COCCNC(=S)N/N=C/c1ccc(-c2ccc([N+](=O)[O-])cc2)o1	?	45µM*	-2	-1%	-1%	2%
O=C(Nc1ccc2ncccc2c1)c1ccccc1	?	0%	0	7%	9%	0%
O=C(Cn1ncc2c3ccccc3n(Cc3ccccc3)c2c1=O)NCCN1CCOCC1	0%	0%	-34*	0%	-3%	1%
COC(CNC(=O)c1cccc(-n2c(=S)[nH]c3cc(Cl)ccc3c2=O)c1)OC	1.8µM*	0%	1	-1%	-1%	-6%
CC(C)CN1CCN(c2nc3c(c(=O)[nH]c(=O)n3C)n2Cc2ccccc2F)CC1	-13%	.	.	.	.	.
Cc1cc(C)cc(Nc2ccc([N+](=O)[O-])cn2)c1	24%	.	.	.	.	.
Cc1ccc(NC(=O)Cn2cc(S(=O)(=O)Cc3ccc(F)cc3)c3ccccc32)cc1Cl	10µM*	?	.	.	.	.
COCCCN1C(=O)C(=O)/C(=C(/O)c2ccc(S(=O)(=O)N3CCCCC3)cc2)C1c1ccc(O)c(OC)c1 (configuration not stated)	?	-1%	-2	-5%	1%	-1%
O=C(CCCCCn1c(=S)[nH]c2ccc(N3CCOCC3)cc2c1=O)NCc1ccc2c(c1)OCO2	-15%	4%	-57*	36%	-1%	0%
CCC(=O)Nc1ccc(S(=O)(=O)NC[C@H]2O[C@@H](n3cc(C)c(=O)[nH]c3=O)C[C@@H]2O)cc1	-4%	-1%	-1	.	.	.
COc1ccc(C(=O)NC(=S)Nc2ccccc2N2CCCCC2)cc1[N+](=O)[O-]	40µM*	6%	2	-14%	4%	-1%
N#Cc1c2n(c(=O)n(CCOc3ccc(Cl)cc3)c1=O)CCC2	-9%	.	.	.	.	.
O=C(Cn1nc2c(cc1=O)CCCCC2)N1CCSCC1	27%	.	.	.	.	.
Cc1cc(C)nc(SCC(=O)NC2=NN=C(c3ccc(Br)cc3)CS2)n1	?	?	-4	-11%	-7%	1%
O=C1CSc2ccc(S(=O)(=O)NCc3ccc(F)cc3)cc2N1	0%	2%	2	0%	-3%	0%
CCc1cc(C(c2cccc(OC)c2)N2CCOCC2)c(NC(=O)c2ccccc2)s1 (configuration not stated)	0%	0%	0	-7%	27%	0%
